SW480 rerep = A quantitative high throughput screen for small molecules that induce DNA re-replication in SW480 colon adenocarcinoma cells | SW480 DNA re-replication, Hoechst DNA content imaging, 48 h | AID 624297, 2012 | Potency, µM (series often up to 46.1 µM), actives largely listed as activators | 340,000 compounds, 1.8% hits; note: nearly all actives have a fitted effect of over 55% in size
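DNA re-replication was detected as more nuclei of elevated Hoechst intensity after 48 hr exposure to compound (23 nL pinned per well of 250 cells).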
BCR signal inh = qHTS Assay to Find Inhibitors of Chronic Active B-Cell Receptor Signaling; AID 493014, 2011; 340,000 compounds, 0.05% hits; Potency, µM (series often up to 46.1 µM), hits mostly inhibitors; ABC-DLBCL IkBa-CBG/CBR reporter, luminescence ratio, 4 h; active = well fitted inhibition curve with a large enough effect in the signal ratio, with a control signal flat, not every such curve was filed as active; inconclusive = small, poorly fitted or top-dose-only effect, or effect the other way, or a change in a side signal; the % refers to the signal ratio
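TMD8 ABC-DLBCL cells carrying doxycycline-inducible green luciferase fused to IkappaBalpha plus unfused red luciferase were exposed to compounds (up to 46 uM) for 4 hrs at 37C. Activity came from the overlap-corrected green/red luminescence ratio.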
DT40 TDP1 no CPT = qHTS for Inhibitors of human tyrosyl-DNA phosphodiesterase 1 (TDP1): qHTS in cells in absence of CPT. Potency, µM (titrated, usually from 46.2 µM), actives largely listed as inhibitors. 420,000 compounds, 15% hits. DT40 Tdp1-/- hTDP1 cells, no CPT, ATP luminescence, 48 h; note: nearly all actives have a fitted effect of over 55% in size
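Stably hTDP1-transfected Tdp1-null chicken DT40 cells were treated with library compounds minus camptothecin and grown for at least 48 hr at 37 °C, after which cellular ATP was quantified by luminescence.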
MCF10A rereplic = A quantitative high throughput screen for small molecules that induce DNA re-replication in MCF 10a normal breast cells | Potency, µM (titrated, usually from 46.1 µM), hits mostly activators | AID 624296, 2012 | 350,000 compounds, 2.9% hits | MCF 10A DNA re-replication, Hoechst nuclear intensity, 48 h; note: nearly all actives have a fitted effect of over 50% in size
IL1B secr inh = qHTS for Inhibitors of Inflammasome Signaling: IL-1-beta AlphaLISA Primary Screen | activity change, % at 57.5 µM | AID 743279, 2014 | THP-1 LPS/ATP IL-1B secretion, AlphaLISA, 16 h; stronger effect = lower value | 360,000 compounds, 4.7% hits; in the data active = activity change below about -50%; inconclusive = mostly about -30% to -49%
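THP-1 cells pretreated 1 hr with compounds (up to 57.5 uM final), then stimulated with LPS (250 ng/mL final) plus ATP (1.25 mM final); secreted IL-1B measured by AlphaLISA after 16 hr, decreased signal indicating inhibition.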
TDP1 cell CPT = qHTS for Inhibitors of human tyrosyl-DNA phosphodiesterase 1 (TDP1): qHTS in cells in presence of CPT | chicken DT40 Tdp1-/-;hTDP1 cells + 20 nM CPT, ATP luminescence, 48 h | Potency, µM (titrated, usually from 46.2 µM), usual class: inhibitors | 420,000 compounds, 12% hits; note: nearly all actives have a fitted effect of over 55% in size
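Cell growth measured by CellTiter-Glo luminescence after a minimum 48 h, 37 C compound exposure with 20 nM CPT in Tdp1-knockout DT40 cells stably expressing hTDP1, seeded 400/well; qHTS titration format.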
Numbers stand for hits; . = inactive; ? = inconclusive; / = not tested or not shown; [ ] = remark or other dose. A selection: hits, their analogues and other compounds. The true share with any hit is near 19%. Unless noted, calls come from the whole dose curve; as a rule, active = well fitted curve in the direction sought with a large enough effect; inconclusive = small, poorly fitted or top-dose-only effect, or another doubt; inactive = no such curve, though single readings can be large; an effect the other way counts as inactive or inconclusive.

SMILES	SW480 rerep	BCR signal inh	DT40 TDP1 no CPT	MCF10A rereplic	IL1B secr inh	TDP1 cell CPT
Cc1ccc(CNC(=O)Cn2c3ncccc3c(=O)n2-c2ccccc2)cc1	/	/	.	/	/	?
Cc1ccccc1NC(=O)CN1CCN(c2ccc(F)cc2)CC1	/	/	?	/	.	?
O=C(OCC#Cc1c(COC(=O)c2ccccc2)nnn1Cc1ccccc1)c1ccccc1	.	.	?	?	.	18µM
CCN(CC)CC(=O)Nc1cccc2c1C(=O)c1ccccc1C2=O	.	.	.	.	.	.
OCCCCNCc1ccc(OCc2ccc(Cl)cc2Cl)cc1	.	?	23µM	.	-101	21µM
CC(C)CNc1nnnc2c1sc1nc(N3CCOCC3)c3c(c12)CCCC3	.	.	?	.	.	?
CCOC(=O)CSc1nc2cc(C(=O)N3CCC(C(N)=O)CC3)ccc2c(=O)n1C1CCCCC1	.	.	.	.	.	.
O=C(Cn1cc([N+](=O)[O-])nc1[N+](=O)[O-])N1CCN(c2ccccc2)CC1	?	?	?	.	?	16µM
CC(=O)Nc1cccc(NC(=O)C(=O)NCCc2csc3nc(-c4ccccc4F)nn23)c1	/	/	.	/	/	.
Cc1ccc(N2CCN(c3ncnc4onc(-c5ccc(F)cc5)c34)CC2)c(C)c1	/	/	.	/	/	.
O=C(/C=C/c1ccc2ccccc2n1)N1CCN(c2ccccc2)CC1	.	.	?	.	.	.
COc1ccc2nc(C)cc(SCC(=O)N/N=C/c3ccc(O)c(O)c3)c2c1	?	?	29µM	.	?	?
COc1ccccc1-c1cnc(C(O)c2cc(C)c(OC)c(C)c2)[nH]1 (configuration not stated)	/	/	23µM	/	.	23µM
Cc1ccc(S(=O)(=O)N(CC(=O)NCc2cccnc2)c2ccc(F)cc2)cc1	.	.	18µM	.	.	.
O=C(Cc1cccc2ccccc12)N/N=C/c1ccc(O)c([N+](=O)[O-])c1	.	?	.	.	.	.
CN(C)S(=O)(=O)c1ccc(NC(=O)Cn2nc(-c3ccc4c(c3)OCCO4)ccc2=O)cc1	18µM	/	21µM	.	.	?
O=C(NC(=S)Nc1ccc(Cl)cn1)c1cc([N+](=O)[O-])ccc1N1CCOCC1	.	.	.	.	.	.
CCOC(=O)c1cnc2ccccc2c1Nc1ccc(N2CCOCC2)cc1	/	/	.	/	/	?
O=C(COC(=O)C1CCC1)NCCc1ccc(Cl)cc1Cl	?	.	.	.	.	.
Cc1ccc2ncnc(NCc3ccco3)c2c1	/	/	4.47µM	/	/	7.08µM
Cc1ccc(N2C(=O)N(CC(=O)Nc3ccc(C)c(C)c3)C(=O)C2C)cc1 (configuration not stated)	.	.	?	.	?	.
CC(C)OC(=O)c1cccc(NC(=O)CSc2nnc(N)s2)c1	.	.	.	.	.	.
COCCNC(=O)c1c(N)n(-c2cccc(C)c2)c2nc3ccccc3nc12	13µM	?	?	18µM	-53	?
Cc1cc2oc(=O)cc(-c3ccccc3)c2c(C)c1-c1ccc(C#N)cc1	.	.	16.4µM	.	.	16.4µM
Cc1cc(N2CCCCC2)nc2ccc(NC(=O)c3ccc(Br)o3)cc12	?	?	?	8.2µM	-66	?
COc1ccc(S(N)(=O)=O)cc1C(=O)OCC(=O)N1CC(=O)Nc2ccccc21	.	.	.	.	.	.
CCOc1cccc(C2C=C(c3ccc4c(c3)OCO4)NC(c3ccc(Br)cc3)N2)c1O (configuration not stated)	/	/	15.8µM	/	/	?

Screening data from PubChem BioAssay.
